Reference: PubChem BioAssay (Tox21)
Records with an inconclusive call do not appear. A call without a number means that no potency is given here. The source made the active and inactive calls. The call rests on the fitted dose curve.

target: Thyrotropin receptor (Homo sapiens) (UniProt P16473); assay: qHTS assay to identify small molecule antagonists of the thyroid stimulating hormone receptor (TSHR) signaling pathway (AID 1259385); details: TSHR-HEK293 cAMP HTRF, TSH-stimulated antagonist mode; series mostly up to 92.4 µM; further: nearly all actives have a fitted effect of over 20% in size
Sequence (P16473 whole entry, looked up): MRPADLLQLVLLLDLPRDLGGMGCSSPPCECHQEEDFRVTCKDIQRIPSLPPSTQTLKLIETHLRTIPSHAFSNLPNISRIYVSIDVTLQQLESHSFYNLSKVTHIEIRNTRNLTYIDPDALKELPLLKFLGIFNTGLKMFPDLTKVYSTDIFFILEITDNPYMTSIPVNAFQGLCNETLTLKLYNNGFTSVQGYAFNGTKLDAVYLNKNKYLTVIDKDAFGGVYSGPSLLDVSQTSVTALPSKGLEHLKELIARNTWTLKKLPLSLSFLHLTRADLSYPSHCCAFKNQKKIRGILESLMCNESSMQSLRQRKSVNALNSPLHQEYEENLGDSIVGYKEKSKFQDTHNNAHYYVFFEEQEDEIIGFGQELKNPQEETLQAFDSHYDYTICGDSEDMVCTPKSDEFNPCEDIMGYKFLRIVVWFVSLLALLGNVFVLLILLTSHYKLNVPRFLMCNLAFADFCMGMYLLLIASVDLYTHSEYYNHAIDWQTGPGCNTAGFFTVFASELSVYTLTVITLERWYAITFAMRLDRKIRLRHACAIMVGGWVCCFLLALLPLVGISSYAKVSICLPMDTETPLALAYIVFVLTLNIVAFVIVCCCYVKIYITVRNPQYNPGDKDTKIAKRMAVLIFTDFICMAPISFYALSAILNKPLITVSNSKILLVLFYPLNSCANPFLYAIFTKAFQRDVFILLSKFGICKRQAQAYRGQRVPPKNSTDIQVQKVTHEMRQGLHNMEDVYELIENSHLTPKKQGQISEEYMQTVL
Text: U.S. Tox21 Program National Center for Advancing Translational Sciences [NCATS] NIH Chemical Genomics Center [NCGC] U.S. Environmental Protection Agency [EPA] National Institutes of Environmental Health Sciences [NIEHS] National Toxicology Program [NTP] U.S. Food and Drug Administration [FDA] Tox21 Assay Overview: TSHR is the receptor for thyrotropin (thyroid stimulating hormone or TSH), a member of the glycoprotein hormone family. TSH is released by the anterior pituitary gland and is the main regulator of thyroid gland growth and development. Upon binding circulating thyrotropin, a G-protein signal cascade activates adenylyl cyclase and […] cAMP concentration is increased. cAMP is a key second messenger involved extensively in cellular signal transduction pathways associated with the majority of G-protein coupled receptors (GPCRs). The activation of these GPCRs by neurotransmitters, lipids, nucleotides, peptides and hormones results in the activation or the inhibition of plasma membrane-bound adenylate cyclase through heterotrimeric G-proteins. A cell-based TSHR assay can be used to screen chemical compounds that modulate TSHR either in agonist or antagonist mode.
Tox21 Assay Protocol Summary: TSHR-Hek293 cells were dispensed at 800 cells/4uL/well in 1536-well white plates using a Multidrop dispenser. After the assay plates were incubated at a 37C/5% CO2 incubator for 18 hrs, 23 nL of compounds dissolved in DMSO, positive controls or DMSO only was transferred to the assay plate by a pin tool, followed by 1 ul medium containing Ro20-1724. For the antagonist mode screening, 1 uL of TSH was added on the top of the cell/compound mixtures to achieve a final agonist concentration of 1.5 ng/mL. After 30 min of incubation at room temperature, 2.5 ul/well of cAMP-d2 and 2.5 ul/well of anti-cAMP-cryptate were added respectively into the assay plates using a Flying Reagent Dispenser. The plates were incubated at room temperature for 1 hr. The fluorescence intensity in the plates was measured using an Envision plate reader. Each test compound was measured at 15 concentrations and in triplicates.
Potency means the concentration at half of the fitted maximal effect.

SMILES | Potency
CC1(C)NC(=O)N(c2ccc([N+](=O)[O-])c(C(F)(F)F)c2)C1=O | inactive
C[N+](C)(C)CCO | inactive
CCC/C=C/C=O | inactive
CN(C)CCCN1c2ccccc2Sc2ccc(Cl)cc21 | 26.6 µM (active)
CCCCCCOCCOCCO | inactive
CCCCCCCCCCC(CO)CCCCCCCC (stereo not given) | inactive
OC[C@@H](O)[C@@H](O[C@@H]1O[C@H](CO)[C@H](O)[C@H](O)[C@H]1O)[C@H](O)[C@@H](O)CO | inactive
CC/C(=C(/CC)c1ccc(O)cc1)c1ccc(O)cc1 | inactive
O=[Se](O)O | inactive
CCCCCC=O | inactive
CN(Cc1cnc2nc(N)nc(N)c2n1)c1ccc(C(=O)N[C@@H](CCC(=O)O)C(=O)O)cc1 | inactive
CC(C)(C)c1cccc(C(C)(C)C)c1O | inactive
CCCCCCCC/C=C\CCCCCCCC(=O)O | inactive
O=Cc1ccccc1C=O | inactive
Cc1ccc(N)c([N+](=O)[O-])c1 | inactive
[O-]/[N+](=N\O)c1ccccc1 | inactive
Cc1ccc(/C(=C\CN2CCCC2)c2ccccn2)cc1 | inactive
CC(C)(Oc1ccc(Cl)cc1)C(=O)O | inactive
Cc1ccc([N+](=O)[O-])c(C)c1 | inactive
CCO[Si](CCCNC(N)=O)(OCC)OCC | inactive

SMILES | Potency
C[C@]12CC[C@@H]3c4ccc(O)cc4CC[C@H]3[C@@H]1CC[C@H]2O | 31.2 µM (active)
OCCNCCO | inactive
COC(=O)c1ccc(C)cc1 | inactive
C[C@]12C=CC(=O)C=C1CC[C@H]1[C@@H]3C[C@@H](O)[C@](O)(C(=O)CO)[C@@]3(C)C[C@H](O)[C@@]12F | inactive
COc1ccc(C(=O)c2ccccc2O)c(O)c1 | inactive
CC(=O)O[C@]1(C(C)=O)CC[C@H]2[C@@H]3C=C(C)C4=CC(=O)CC[C@]4(C)[C@H]3CC[C@@]21C | inactive
CC/C=C\C/C=C\C/C=C\CCCCCCCC(=O)O | inactive
c1ccc2cc3ccccc3cc2c1 | inactive
FC(F)(F)C(Cl)Br (stereo not given) | inactive
Cc1ccc(C(C)(C)C)cc1 | inactive
CC(=O)[C@H]1CC[C@H]2[C@@H]3CC=C4C[C@@H](O)CC[C@]4(C)[C@H]3CC[C@]12C | inactive
Nc1ccc2c(O)cc(S(=O)(=O)O)cc2c1 | inactive
O=C(O)CCCCCCCCCCCC(=O)O | inactive
CCCCCCCCCCCCO | inactive
NCCN | inactive
c1ccc2ncccc2c1 | inactive
CC(=O)O[C@]1(C(C)=O)CC[C@H]2[C@@H]3C=C(Cl)C4=CC(=O)CC[C@]4(C)[C@H]3CC[C@@]21C | 29.8 µM (active)
C1COCCN1 | inactive
CCCCCC1C(=O)CCC1CC(=O)OC (stereo not given) | inactive
Cc1ccc(S(=O)(=O)NCl)cc1 | inactive
